According to ChEMBL document CHEMBL1961873, “Compounds: GSK PKIS; Assays: Nanosyn kinase panel” (2012):

Tests used:
[1] = biological target: Mast/stem cell growth factor receptor Kit (Homo sapiens) (UniProt P10721); details: at 1 µM
[2] = system: Mast/stem cell growth factor receptor Kit (Homo sapiens), P10721 [D816V]; details: at 0.1 µM
[3] = system: Mast/stem cell growth factor receptor Kit (Homo sapiens), P10721 [D816V]; details: at 1 µM
[4] = system: Mast/stem cell growth factor receptor Kit (Homo sapiens), P10721 [T670I]; details: at 0.1 µM
[5] = system: Mast/stem cell growth factor receptor Kit (Homo sapiens), P10721 [T670I]; details: at 1 µM
[6] = system: Mast/stem cell growth factor receptor Kit (Homo sapiens), P10721 [V560G]; details: at 0.1 µM
[7] = system: Mast/stem cell growth factor receptor Kit (Homo sapiens), P10721 [V560G]; details: at 1 µM
[8] = biological target: Tyrosine-protein kinase Lck (Homo sapiens) (UniProt P06239); details: at 0.1 µM
[9] = biological target: Tyrosine-protein kinase Lck (Homo sapiens) (UniProt P06239); details: at 1 µM
[10] = biological target: Leukocyte tyrosine kinase receptor (Homo sapiens) (UniProt P29376); details: at 0.1 µM
[11] = biological target: Leukocyte tyrosine kinase receptor (Homo sapiens) (UniProt P29376); details: at 1 µM
[12] = biological target: Tyrosine-protein kinase Lyn (Homo sapiens) (UniProt P07948); details: at 0.1 µM
[13] = biological target: Tyrosine-protein kinase Lyn (Homo sapiens) (UniProt P07948); details: at 1 µM
[14] = biological target: Tyrosine-protein kinase Lyn (Homo sapiens) (UniProt P07948); details: at 0.1 µM; remark: listed apart in the source
[15] = biological target: Tyrosine-protein kinase Lyn (Homo sapiens) (UniProt P07948); details: at 1 µM; remark: listed apart in the source
[16] = biological target: T1, Tyrosine-protein kinase Mer (Homo sapiens) (UniProt Q12866); details: at 0.1 µM
T1 sequence (whole entry): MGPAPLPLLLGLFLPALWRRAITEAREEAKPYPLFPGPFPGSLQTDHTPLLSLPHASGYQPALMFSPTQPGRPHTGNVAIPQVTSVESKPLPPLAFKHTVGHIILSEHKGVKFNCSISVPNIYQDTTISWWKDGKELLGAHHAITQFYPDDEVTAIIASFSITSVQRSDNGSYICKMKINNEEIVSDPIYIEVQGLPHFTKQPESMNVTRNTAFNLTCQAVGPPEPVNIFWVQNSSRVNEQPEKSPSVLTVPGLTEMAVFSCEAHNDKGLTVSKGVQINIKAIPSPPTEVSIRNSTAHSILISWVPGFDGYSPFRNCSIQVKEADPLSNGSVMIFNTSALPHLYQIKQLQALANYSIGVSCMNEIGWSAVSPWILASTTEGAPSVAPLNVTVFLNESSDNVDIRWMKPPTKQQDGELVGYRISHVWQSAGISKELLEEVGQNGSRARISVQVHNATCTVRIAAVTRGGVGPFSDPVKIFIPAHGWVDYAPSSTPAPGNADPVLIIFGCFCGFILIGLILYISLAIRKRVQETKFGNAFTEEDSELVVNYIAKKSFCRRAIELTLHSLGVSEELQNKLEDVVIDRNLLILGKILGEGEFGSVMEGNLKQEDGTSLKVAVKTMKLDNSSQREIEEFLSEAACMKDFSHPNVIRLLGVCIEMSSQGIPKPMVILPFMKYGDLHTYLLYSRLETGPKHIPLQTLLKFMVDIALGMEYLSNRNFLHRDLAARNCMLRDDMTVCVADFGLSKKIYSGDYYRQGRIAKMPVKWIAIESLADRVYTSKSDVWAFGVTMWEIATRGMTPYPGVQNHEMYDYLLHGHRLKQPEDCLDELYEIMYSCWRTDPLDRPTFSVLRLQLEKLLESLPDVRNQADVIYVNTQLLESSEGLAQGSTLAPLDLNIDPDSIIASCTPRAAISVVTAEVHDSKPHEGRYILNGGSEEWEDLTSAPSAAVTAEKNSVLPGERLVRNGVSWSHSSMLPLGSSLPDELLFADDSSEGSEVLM

[17] = biological target: T1, Tyrosine-protein kinase Mer (Homo sapiens); details: at 1 µM
[18] = biological target: Hepatocyte growth factor receptor (Homo sapiens) (UniProt P08581); details: at 0.1 µM
[19] = biological target: Hepatocyte growth factor receptor (Homo sapiens) (UniProt P08581); details: at 1 µM
[20] = biological target: T2, Muscle, skeletal receptor tyrosine-protein kinase (Homo sapiens) (UniProt O15146); details: at 0.1 µM;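 also: values are mean inhibition of MuSK from the GSK PKIS kinase screening panel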
T2 sequence (whole entry): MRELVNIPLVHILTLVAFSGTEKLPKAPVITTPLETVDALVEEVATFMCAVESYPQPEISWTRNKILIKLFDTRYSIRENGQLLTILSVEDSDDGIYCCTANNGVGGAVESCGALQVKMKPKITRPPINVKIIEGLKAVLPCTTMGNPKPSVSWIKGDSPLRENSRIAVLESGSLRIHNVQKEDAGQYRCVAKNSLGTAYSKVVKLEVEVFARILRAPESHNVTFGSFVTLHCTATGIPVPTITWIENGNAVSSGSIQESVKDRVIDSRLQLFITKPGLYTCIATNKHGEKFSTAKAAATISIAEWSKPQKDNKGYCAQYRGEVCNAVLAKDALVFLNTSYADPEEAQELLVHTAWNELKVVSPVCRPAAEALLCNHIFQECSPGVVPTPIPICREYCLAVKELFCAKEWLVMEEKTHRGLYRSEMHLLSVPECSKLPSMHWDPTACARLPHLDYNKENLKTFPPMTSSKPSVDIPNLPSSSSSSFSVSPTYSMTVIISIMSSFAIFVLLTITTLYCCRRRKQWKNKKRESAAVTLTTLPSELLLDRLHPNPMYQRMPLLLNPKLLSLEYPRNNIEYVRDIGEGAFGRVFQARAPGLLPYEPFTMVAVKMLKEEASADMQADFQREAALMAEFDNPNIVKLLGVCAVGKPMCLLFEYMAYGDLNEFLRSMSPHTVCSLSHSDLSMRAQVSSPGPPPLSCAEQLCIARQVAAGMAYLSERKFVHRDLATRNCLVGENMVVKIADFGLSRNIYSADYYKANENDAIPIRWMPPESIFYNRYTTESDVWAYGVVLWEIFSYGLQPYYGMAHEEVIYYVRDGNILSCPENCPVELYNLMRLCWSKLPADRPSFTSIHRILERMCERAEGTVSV

Mast/stem cell growth factor receptor Kit (Homo sapiens), sequence (P10721 whole entry): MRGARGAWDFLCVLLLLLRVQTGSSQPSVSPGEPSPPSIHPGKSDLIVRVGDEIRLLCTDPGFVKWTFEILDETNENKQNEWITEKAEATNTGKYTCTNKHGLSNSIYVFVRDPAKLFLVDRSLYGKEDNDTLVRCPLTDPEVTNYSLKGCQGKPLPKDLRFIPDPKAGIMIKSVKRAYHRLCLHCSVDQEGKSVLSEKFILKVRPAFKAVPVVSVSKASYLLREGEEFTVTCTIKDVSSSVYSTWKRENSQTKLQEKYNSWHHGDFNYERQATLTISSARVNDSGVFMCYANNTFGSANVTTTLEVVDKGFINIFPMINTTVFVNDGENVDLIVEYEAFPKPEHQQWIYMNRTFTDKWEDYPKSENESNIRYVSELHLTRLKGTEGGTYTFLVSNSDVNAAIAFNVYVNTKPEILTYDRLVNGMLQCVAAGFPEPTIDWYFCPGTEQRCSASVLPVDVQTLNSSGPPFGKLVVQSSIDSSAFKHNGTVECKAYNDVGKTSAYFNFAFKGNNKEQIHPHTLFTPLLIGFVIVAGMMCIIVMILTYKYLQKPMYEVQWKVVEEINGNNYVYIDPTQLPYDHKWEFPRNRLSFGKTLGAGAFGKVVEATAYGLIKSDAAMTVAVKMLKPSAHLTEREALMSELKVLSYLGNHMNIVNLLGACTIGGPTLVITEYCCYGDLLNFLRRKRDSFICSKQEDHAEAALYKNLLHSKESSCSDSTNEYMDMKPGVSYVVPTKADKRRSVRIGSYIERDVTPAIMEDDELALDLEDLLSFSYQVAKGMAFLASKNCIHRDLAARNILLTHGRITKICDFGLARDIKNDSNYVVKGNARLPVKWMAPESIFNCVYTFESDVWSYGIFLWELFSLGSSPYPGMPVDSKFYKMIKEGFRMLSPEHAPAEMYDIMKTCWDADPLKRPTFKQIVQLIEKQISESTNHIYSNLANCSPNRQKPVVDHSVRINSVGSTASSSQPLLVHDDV
Tyrosine-protein kinase Lyn (Homo sapiens), sequence (P07948 2-512 limits assumed): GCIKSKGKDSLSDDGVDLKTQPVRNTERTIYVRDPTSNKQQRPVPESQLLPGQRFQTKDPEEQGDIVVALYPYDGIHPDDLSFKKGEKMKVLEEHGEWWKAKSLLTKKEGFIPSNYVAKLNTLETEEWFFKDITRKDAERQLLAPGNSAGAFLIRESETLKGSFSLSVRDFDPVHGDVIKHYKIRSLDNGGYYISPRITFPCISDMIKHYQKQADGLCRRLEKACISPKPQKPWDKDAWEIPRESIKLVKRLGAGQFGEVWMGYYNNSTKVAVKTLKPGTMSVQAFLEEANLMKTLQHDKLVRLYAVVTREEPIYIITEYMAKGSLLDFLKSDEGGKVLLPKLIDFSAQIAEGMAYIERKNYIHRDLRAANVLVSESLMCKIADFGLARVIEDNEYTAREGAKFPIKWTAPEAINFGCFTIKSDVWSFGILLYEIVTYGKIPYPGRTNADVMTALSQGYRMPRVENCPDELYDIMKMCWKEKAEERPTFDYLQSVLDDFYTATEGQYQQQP
Mast/stem cell growth factor receptor Kit (Homo sapiens), P10721 [V560G], sequence (P10721 whole entry V560G): as the sequence (P10721 whole entry) above, with V560G counted along it
Leukocyte tyrosine kinase receptor (Homo sapiens), sequence (P29376 whole entry): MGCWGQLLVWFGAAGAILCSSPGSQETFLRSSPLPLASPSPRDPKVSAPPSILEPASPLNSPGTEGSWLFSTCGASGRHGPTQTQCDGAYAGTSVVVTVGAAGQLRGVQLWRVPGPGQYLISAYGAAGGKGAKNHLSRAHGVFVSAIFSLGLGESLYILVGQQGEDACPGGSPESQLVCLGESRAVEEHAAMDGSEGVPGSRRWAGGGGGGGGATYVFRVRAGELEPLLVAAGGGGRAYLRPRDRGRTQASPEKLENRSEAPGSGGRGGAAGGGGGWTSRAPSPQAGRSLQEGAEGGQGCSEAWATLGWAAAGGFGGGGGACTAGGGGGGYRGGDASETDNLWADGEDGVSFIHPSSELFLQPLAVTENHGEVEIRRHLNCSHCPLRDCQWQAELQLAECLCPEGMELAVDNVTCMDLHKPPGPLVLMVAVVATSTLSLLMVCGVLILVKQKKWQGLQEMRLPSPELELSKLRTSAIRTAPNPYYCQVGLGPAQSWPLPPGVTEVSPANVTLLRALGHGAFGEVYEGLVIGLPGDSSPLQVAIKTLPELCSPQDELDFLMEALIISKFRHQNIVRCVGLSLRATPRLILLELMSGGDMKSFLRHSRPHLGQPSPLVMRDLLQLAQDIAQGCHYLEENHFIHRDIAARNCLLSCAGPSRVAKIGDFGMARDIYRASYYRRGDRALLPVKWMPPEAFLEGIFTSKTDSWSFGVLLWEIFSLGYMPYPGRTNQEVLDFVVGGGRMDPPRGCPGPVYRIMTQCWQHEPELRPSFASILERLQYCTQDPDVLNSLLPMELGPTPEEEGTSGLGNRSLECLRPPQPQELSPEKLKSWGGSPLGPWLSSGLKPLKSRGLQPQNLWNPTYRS
Hepatocyte growth factor receptor (Homo sapiens), sequence (P08581 whole entry): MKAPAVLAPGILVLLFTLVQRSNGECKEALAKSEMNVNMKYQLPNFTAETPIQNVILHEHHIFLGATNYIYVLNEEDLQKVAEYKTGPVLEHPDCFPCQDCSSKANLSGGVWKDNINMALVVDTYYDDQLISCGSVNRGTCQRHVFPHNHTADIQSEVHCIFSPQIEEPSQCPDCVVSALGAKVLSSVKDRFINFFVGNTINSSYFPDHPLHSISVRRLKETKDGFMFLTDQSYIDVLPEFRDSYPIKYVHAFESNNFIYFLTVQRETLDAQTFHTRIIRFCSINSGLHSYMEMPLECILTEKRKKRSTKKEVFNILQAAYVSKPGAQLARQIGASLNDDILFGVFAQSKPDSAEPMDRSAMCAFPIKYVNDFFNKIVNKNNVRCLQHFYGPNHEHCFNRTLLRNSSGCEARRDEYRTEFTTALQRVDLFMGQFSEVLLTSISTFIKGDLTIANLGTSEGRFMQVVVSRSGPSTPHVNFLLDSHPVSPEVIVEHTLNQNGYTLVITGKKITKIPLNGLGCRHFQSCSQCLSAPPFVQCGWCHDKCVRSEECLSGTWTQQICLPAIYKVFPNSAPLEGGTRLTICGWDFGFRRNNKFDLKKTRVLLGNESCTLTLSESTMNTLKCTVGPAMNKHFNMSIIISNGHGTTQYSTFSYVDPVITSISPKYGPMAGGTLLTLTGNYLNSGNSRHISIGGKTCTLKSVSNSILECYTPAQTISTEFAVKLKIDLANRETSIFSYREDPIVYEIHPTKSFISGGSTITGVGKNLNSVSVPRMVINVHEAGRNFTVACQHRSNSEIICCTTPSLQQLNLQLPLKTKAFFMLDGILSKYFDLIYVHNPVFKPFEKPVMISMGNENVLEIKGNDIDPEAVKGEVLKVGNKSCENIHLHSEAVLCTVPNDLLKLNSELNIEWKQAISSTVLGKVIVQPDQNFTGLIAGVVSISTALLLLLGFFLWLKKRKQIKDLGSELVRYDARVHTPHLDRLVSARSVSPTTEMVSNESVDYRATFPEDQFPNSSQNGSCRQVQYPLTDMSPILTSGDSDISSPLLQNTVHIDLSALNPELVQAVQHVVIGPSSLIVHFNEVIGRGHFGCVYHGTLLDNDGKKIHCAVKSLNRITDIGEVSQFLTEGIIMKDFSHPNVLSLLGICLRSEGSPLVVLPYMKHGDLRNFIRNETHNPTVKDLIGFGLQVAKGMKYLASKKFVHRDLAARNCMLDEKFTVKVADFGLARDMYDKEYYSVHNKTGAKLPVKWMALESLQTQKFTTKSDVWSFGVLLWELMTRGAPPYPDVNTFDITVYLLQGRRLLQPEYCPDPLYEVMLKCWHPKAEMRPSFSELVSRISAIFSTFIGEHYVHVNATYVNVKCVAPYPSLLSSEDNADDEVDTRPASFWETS
Mast/stem cell growth factor receptor Kit (Homo sapiens), P10721 [T670I], sequence (P10721 whole entry T670I): as the sequence (P10721 whole entry) above, with T670I counted along it
Tyrosine-protein kinase Lck (Homo sapiens), sequence (P06239 2-509 limits assumed): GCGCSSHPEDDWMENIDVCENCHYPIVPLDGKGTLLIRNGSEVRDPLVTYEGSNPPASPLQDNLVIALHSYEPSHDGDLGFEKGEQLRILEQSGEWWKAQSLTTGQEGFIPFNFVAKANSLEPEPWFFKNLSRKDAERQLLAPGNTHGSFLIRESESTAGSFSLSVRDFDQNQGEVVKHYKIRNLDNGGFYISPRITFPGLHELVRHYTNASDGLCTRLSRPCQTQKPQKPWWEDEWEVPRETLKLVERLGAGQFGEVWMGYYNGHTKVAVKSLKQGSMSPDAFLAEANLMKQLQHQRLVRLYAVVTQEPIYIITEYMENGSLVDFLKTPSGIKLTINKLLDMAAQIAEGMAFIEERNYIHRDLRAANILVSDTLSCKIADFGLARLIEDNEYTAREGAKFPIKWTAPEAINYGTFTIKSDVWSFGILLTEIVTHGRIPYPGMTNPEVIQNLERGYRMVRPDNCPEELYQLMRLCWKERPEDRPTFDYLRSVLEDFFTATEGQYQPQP
Mast/stem cell growth factor receptor Kit (Homo sapiens), P10721 [D816V], sequence (P10721 whole entry D816V): as the sequence (P10721 whole entry) above, with D816V counted along it

SMILES	inhibition [1] [%]	inhibition [2] [%]	inhibition [3] [%]	inhibition [4] [%]	inhibition [5] [%]	inhibition [6] [%]	inhibition [7] [%]	inhibition [8] [%]	inhibition [9] [%]	inhibition [10] [%]	inhibition [11] [%]	inhibition [12] [%]	inhibition [13] [%]	inhibition [14] [%]	inhibition [15] [%]	inhibition [16] [%]	inhibition [17] [%]	inhibition [18] [%]	inhibition [19] [%]	inhibition [20] [%]
C[C@@H](Oc1cc(-n2cnc3ccc(OCC4CCN(C)CC4)cc32)sc1C(N)=O)c1ccccc1Cl	8.33	5.13	8.23	0.47	5.37	-4.48	0.38	7.42	29.8	4.38	10.3	5.95	17.7	4.21	13.8	1.86	5.73	2.19	9.62	41.5
COc1ccc2cc(-c3c(-c4ccncc4)nc(-c4ccc([S+](C)[O-])cc4C)n3C)ccc2c1 (stereo not given)	4.45	-3.23	-3.08	0.48	0.67	4.53	-0.3	0.43	8.73	0.03	2.92	2	21.4	0.52	16.8	0.82	9.89	-1.42	3.32	0.94
N#Cc1ccc(Oc2nccc(-c3c(-c4ccc(F)cc4)ncn3C3CCNCC3)n2)cc1	6.19	2.91	2.36	3.26	4.72	-0.39	-1.19	3.86	6.11	4.74	5.69	5.36	7.26	3.37	4.34	2.29	2.26	3.69	6.49	1.86
O=C1Nc2ccccc2/C1=C/Nc1ccc(-n2cncn2)cc1	75.9	4.37	8.01	8.82	47.4	-2.32	10.2	3.98	9.02	3.3	7.47	6.77	21.6	4.42	17.3	1.28	5.61	5.14	13.6	3.92
O=C1Nc2ccc(I)cc2C1=Cc1cc(Br)c(O)c(Br)c1	18.4	2.74	2.13	-0.52	4.39	-4.29	-1.08	3.11	3.54	4.82	9.99	4.2	7.49	2.6	4.55	2.32	2.36	1.23	4.15	1.59
CN(c1ccc(NC(=O)Nc2c(Cl)cccc2Cl)cc1)c1ccnc(Nc2cccc(CS(C)(=O)=O)c2)n1	95.9	-0.59	2.33	12.3	35.9	71.3	81.5	45.5	61.2	0.54	1.45	29.7	64.8	27.1	60.9	14.6	29.6	80.8	85	72.8
CN(C)CCCNc1nccc(-c2c(-c3ccc(F)cc3)nn3cc(C(F)(F)F)ccc23)n1	2.1	1.94	-0.31	0.09	0.14	6.47	4.04	-2.05	3.17	1.9	1.19	1.87	6.57	0.99	5.88	1.56	5.87	3.45	10.6	10.1
O=C(NCC1CC1)c1ccc(-c2cccc(C(=O)NC3CC3)c2)cc1	3.45	2.24	-0.44	3.77	-2.45	3.49	5.84	1.74	4.51	1.6	-0.6	0.78	1.7	0.33	2.4	0.92	3.13	5.94	-2.79	6.72
NC(=O)Cc1ccccc1Oc1nccc(-c2c(-c3ccc(F)cc3)ncn2C2CCNCC2)n1	0.35	0.95	-1.59	-0.35	-1.27	0.54	-3.43	1.45	1.06	3.35	2.41	2.61	3.78	1.91	1.88	0.54	3.34	2.67	3.24	2.87
Cc1nnc(-c2ccc(C)c(-c3ccc(C(=O)NCc4ccc(Cl)cc4)cc3)c2)o1	3.81	4.88	1.51	2.49	7.38	-1.65	-1.05	-2.94	-1.25	1.83	4.02	3.85	8.64	2.14	4.87	2.04	1.93	4.09	6.08	2.38
O=C(Nc1n[nH]c2nc(-c3ccco3)ccc12)C1CC1	1.57	-0.41	0.03	1.03	2.02	3.13	6.74	1.24	3.59	1.06	1.2	2.83	4.01	1.47	3.2	2.01	1.71	4.66	5.26	5.75
CCC(=O)Nc1ccc(C)c(-c2ccc(C(=O)NCC3CC3)cc2)c1	4.74	-1.54	5.31	2.5	3.87	-0.17	-1.72	2.57	5.27	4.98	3.92	4.52	5.05	1.69	2.75	2.88	4.95	6.02	4.29	1.96
NCc1ccc(-n2c(-c3nonc3N)nc3cnccc32)cc1	10.8	4.7	2.04	4.14	5.42	-2.06	2.07	3.81	4.5	5.22	5.03	6.22	5.56	4.38	2.34	1.5	5.54	5.16	9.91	6.42
COc1cc(N2CCN(C(C)C)CC2)ccc1Nc1nc(Nc2ccc(F)cc2C(=O)NC[C@@H](O)CO)c2cc[nH]c2n1	6.9	4.14	7.71	3.52	4.77	-2.07	-1.61	-1.06	-2.81	55.2	88.7	4.36	9.54	2.42	7	0.94	3.95	-1.77	3.3	1.43
